# Test results as given in PubChem BioAssay AID686970 (National Center for Advancing Translational Sciences (NCATS), 2013).
# Among all 360,000 compounds or so, about 6,000 (1.7%) were called active. Entries that show only a call come without a potency. Roughly 8% stayed inconclusive and do not appear here. Calls follow the shape of the dose curve; as a rule, active = well fitted cell-killing curve with a large enough effect; inconclusive = small, poorly fitted or top-dose-only effect, or effect the other way; inactive = flat fitted curve, though single readings scatter. This excerpt belongs to a sample that is enriched for actives.
# Assay: qHTS for induction of synthetic lethality in tumor cells producing 2HG: qHTS for the HT-1080-NT fibrosarcoma cell line; also: nearly all actives have a fitted effect of over 55% in size
# Conditions: HT-1080-NT fibrosarcoma viability, CellTiter-Glo ATP luminescence, 48 h; series mostly up to 46.1 µM
# Source text: Unbiased genomic sequencing for 22 glioma genomes found recurrent mutation of IDH1 on chromosome 2q33, a gene encoding the cytosolic isoform of IDH1 associated with the tricarboxylic acid cycle (TCA) that catalyzes the oxidative decarboxylation of isocitrate, yielding alpha-ketoglutarate and CO2 via NADP+ to NADPH conversion. Subsequent studies confirmed the recurrent IDH mutations in up to 70% of secondary gliomas and in 10% of AML cases. In addition, the somatic mutation of cancer-associated IDH1 is a point mutation resulting in various amino-acid substituents at Arginine132 (IDH1 R132), a key residue found in the enzyme's active site that when mutated, results in the loss-of-function in metabolizing isocitrate but confers a gain-of-function to produce the oncometabolite 2-hydroxyglutarate (2HG). This in effect defines IDH1 as an oncogene and provides an extraordinary opportunity to discover chemical probes against mutant IDH1 that may translate into much needed new therapies for glioma and AML patients.
# This assay aims to perform a synthetic lethal screen for chemical probes specific for 2HG-producing tumor cells using matched paired cell lines (1) HT-1080-NT fibrosarcoma cell line that overproduces 2HG and (2) HT-1080-IDH1KD cell line which has IDH1 expression knocked-down. Desirable compounds are toxic to the NT fibrosarcoma cells but not to the IDH1KD cell line. The data in this AID corresponds to the results of the qHTS against the HT-1080-NT fibrosarcoma cell line.
# [1] Dang L, Jin S, Su SM. IDH mutations in glioma and acute myeloid leukemia. Trends of Mol Med. 2010; 16(9): 387-97.
# [2] Dang L et al. Cancer-associated IDH1 mutations produce 2-hydroxyglutarate. Nature. 2010; 465(7300):966.
# NIH Molecular Libraries Probe Production Centers Network [MLPCN]
# NIH Chemical Genomics Center [NCGC]
# Assay Submitter (PI): Lenny Dang Ph.D., Agios Pharmaceuticals
# Suspensions of trypsinized HT-1080-NT cells were dispensed into white, tissue culture-treated, solid 1536-well plates at 5uL/well (750 cells/well final concentration) in RPMI medium supplemented with 5% FBS. Plates were incubated at 37 degrees C for 2 hours, after which 23 nL of compounds or DMSO were delivered to each well using a pin tool. Plates were then incubated at 37 degrees C for an additional 48 hours. CellTiter-Glo viability reagent (Promega) was dispensed into wells (2.5uL/well) and incubated at room temperature for 10 minutes. The plates were measured on a PerkinElmer ViewLux plate reader for luminescent signal (clear filter, 1 sec exp). DMSO-treated control wells and media-only (no cells) control wells were used to normalize %Activity of identified toxic compounds; DMSO-treated wells corresponded to 0%Activity (100% viability), while media-only controls were used to normalize 100%Activity (0% viability).
# Concentration-response curves were fitted to the signals arising from the resulting luminescence. The concentration-effect curves were then classified based on curve quality (r2), response magnitude and degree of measured activity, and compounds were subsequently categorized based on their curve class.
# Potency is read from the fitted curve at half-maximal effect.
row,SMILES,Potency
1,C=C1C=C(C)n2ncc(C(=O)Nc3ccccc3O)c2N1,inactive
2,COc1ccc(CCCc2nnc(SCc3nc4ccccc4c(=O)[nH]3)n2C)cc1,inactive
3,CCN1CCN(CCNC(=O)c2ccc3c(c2)NC(=O)/C(=C\c2cccc(Cl)c2)S3)CC1,inactive
4,O=c1cc(CN2CCCCCCC2)c2c(ccc3ccccc32)o1,inactive
5,C/C(=N\NC(=O)Cc1ccc(Cl)cc1)c1ccccn1,1.78 µM (active)
6,CC(=O)c1cccc(-c2cnc3c(NC=O)cc(-c4ccc(N5CCN(C)CC5)cc4)cn23)c1,inactive
7,COc1ccccc1CNc1nc(Nc2ccccc2Cl)c2sccc2n1,inactive
8,CC(=O)OCC(C)n1c(=O)c2ccccc2n1C(C)=O (configuration not stated),inactive
9,CCCCCn1c(=O)[nH]c2cc(C(=O)NCCCN3CCCCC3C)ccc2c1=O (configuration not stated),23.1 µM (active)
10,COc1ccc(S(=O)(=O)NCCCc2ccccc2)cc1,inactive
11,Nc1ncnc2c1ncn2[C@@H]1O[C@H](C(=O)N2CCSC2)[C@@H](O)[C@H]1O,inactive
12,O=C(Nc1ccc(Cl)cc1)N1CCc2[nH]c3ccccc3c2C1,inactive
13,Brc1ccc2nc(N3CCCC3)sc2c1,inactive
14,COc1ccc(C(=O)N[C@H](C(=O)NCc2ccccc2)C(C)C)cc1,inactive
15,Cc1nnsc1S(=O)(=O)Cc1ccccc1Cl,inactive
16,O=C(NC1CCCCC1)c1ccc(-c2ccc(Cl)cc2)o1,18.4 µM (active)
17,COc1cc(C2C(C#N)=C(N)Oc3n[nH]c(-c4ccccn4)c32)cc(OC)c1OC (configuration not stated),inactive
18,CCC(C)Sc1nc2c(c(=O)[nH]c(=O)n2C)n1CC(O)COc1cccc2ccccc12 (configuration not stated),inactive
19,Nc1nnc(SCC(=O)Nc2ccc3nc(SCC(=O)Nc4ccccc4)sc3c2)s1,inactive
20,CC1CCN(C(=O)c2ccc(S(=O)(=O)Cc3cc(F)ccc3F)c([N+](=O)[O-])c2)CC1,11.6 µM (active)
21,CCc1nc(C)cn1S(=O)(=O)c1cc([N+](=O)[O-])ccc1Cl,4.11 µM (active)
22,Cn1c(CC(=O)NNC(=O)c2ccccc2F)nc2ccccc21,inactive
23,CC1(c2ccccc2)NC(=O)N(CC(=O)Nc2cc(Cl)ccc2N2CCOCC2)C1=O (configuration not stated),inactive
24,Cc1cc(C)n2c(NCc3ccccc3)c(CC(C)C)nc2n1,inactive

row,SMILES,Potency
1,CCCCN(CCCC)CC(O)Cn1c2ccccc2c(=O)c2ccccc21 (configuration not stated),inactive
2,O=C(C(=O)N1CCC(c2ccccc2)CC1)c1ccccc1,inactive
3,CC1(C)OC(=O)C2=C(C[C@@H](C3CC3)O[C@H]2CCc2cccc(Cl)c2)O1,inactive
4,Cc1ccc2nc(N(CCN(C)C)C(=O)C3=COCCO3)sc2c1,inactive
5,Oc1c(C(c2ccccn2)N2CCOCC2)ccc2cccnc12 (configuration not stated),0.355 µM (active)
6,O=C(NN=Cc1ccccc1O)NN=Cc1ccccc1O,8.2 µM (active)
7,Cc1ccc(Cc2c(-c3ccc(C)cc3)nc3c4ccccc4ccn23)cc1,inactive
8,COc1ccc(C(O)c2nc(-c3ccc(OC)nc3)cs2)cc1 (configuration not stated),inactive
9,Cc1ccc(C)c(S(=O)(=O)N2CCN(c3ncnc4sccc34)CC2)c1,5.8 µM (active)
10,O=C(Nc1cccc(-c2cccc(Cl)c2)c1)C1CCN(C2CCC2)CC1,25.9 µM (active)
11,COc1ccc(OC)c(NC(=O)C2(C)CCN2C(=O)Cc2ccccc2)c1 (configuration not stated),inactive
12,O=C(Nc1ccc(Cl)cc1)C1Cc2c(-c3ccc4c(c3)OCO4)ccnc2O1 (configuration not stated),inactive
13,Cn1c(NCc2cccnc2)nc2cc(-c3ccc(F)cc3)sc2c1=O,inactive
14,COc1cc(C(O)c2nc(-c3cnn(C)c3)cs2)ccc1F (configuration not stated),inactive
15,COC(=O)[C@]12CCCCC=C1N(CCC1=CCCCC1)C(=O)[C@H](CC(=O)N1CCSCC1)C2,inactive
16,COc1ccc(CCNC(=S)NC(=O)/C=C/c2ccc(C)cc2)cc1OC,6.31 µM (active)
17,COc1ccc(C2=Nc3ccccc3NC(=O)C2N(C(=O)c2cc3ccccc3[nH]2)c2ccccc2)cc1 (configuration not stated),inactive
18,CC(=O)Nc1ccc(Nc2c3ccccc3nc3ccccc23)cc1,14.6 µM (active)
19,COC(=O)[C@H]1C[C@H](OC(=O)NCc2ccccc2)[C@@]2(O)CN(S(=O)(=O)c3ccc(C)cc3)CC2[C@H]1C(=O)OC (some centres not stated),inactive
20,Cc1nc2ccccn2c(=O)c1NC(=O)c1ccc(Br)o1,inactive
21,NCCCCC(C(=O)O)N(C(=O)OCc1ccccc1)C(=O)OCc1ccccc1 (configuration not stated),inactive
22,CN(C)CCNC(=O)Nc1cccc(Cl)c1Cl,inactive
23,N/C(=N/O)c1cccn1Cc1ccccc1[N+](=O)[O-],inactive
